# TPT1 inh = blocks Candida albicans tRNA 2'-phosphotransferase; recombinant caTPT1, FP RNA substrate dephosphorylation; 300,000 compounds, 0.81% hits; AID 1962; inhibition, % at 5 µM;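 active = inhibition above the mean of all tested compounds plus 3 SD, set per screening campaign, cut at about 24% in these data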;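 note: plate controls were DMSO alone for no effect and ferristatin control at 100 nM for full effect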
# Rpn11 inh = Rpn11 (human) deubiquitinase inhibition | 360,000 compounds, 0.59% hits | human 26S proteasome, Ub4-pepOG fluorescence polarization; 20S core pre-blocked with epoxomicin | O00487 | inhibition, % at 20 µM;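 active = inhibition at 20 µM, scaled to each plate's controls, above about 33%, limit read from the data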
# Target sequence (O00487 whole entry, looked up): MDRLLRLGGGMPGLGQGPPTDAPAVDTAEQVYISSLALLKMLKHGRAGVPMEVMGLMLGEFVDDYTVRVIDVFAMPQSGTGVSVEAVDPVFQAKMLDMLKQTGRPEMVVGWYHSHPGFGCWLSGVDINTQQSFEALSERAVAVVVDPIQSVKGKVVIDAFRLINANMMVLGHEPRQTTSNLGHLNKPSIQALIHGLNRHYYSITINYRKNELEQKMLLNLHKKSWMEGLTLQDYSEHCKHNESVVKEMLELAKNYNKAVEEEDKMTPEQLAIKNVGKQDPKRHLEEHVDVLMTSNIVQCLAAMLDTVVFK
# HNF4A DNA FP = change in binding of human HNF4 alpha to DNA; P41235; HNF4a-FITC DNA binding, fluorescence polarization, 1 h; activity change, % at 10 µM; 360,000 compounds, 0.3% hits; in the data active = activity change above about 30%, passing the limit was not always enough
# Myeloid diff 2 = myeloid differentiation induction; AID 624256; ER-HoxA9 myeloid progenitors, lysozyme-GFP differentiation, flow cytometry; 360,000 compounds, 1% hits; calls only at 10 µM;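 active = normalized GFP-positive differentiation at or above the plate's own cutoff, the solvent-only control mean plus 3 SD; inconclusive = no clear call, values can overlap the other calls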;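 note: cells exposed to compound for four days before flow analysis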
# Myeloid diff CP1 = myeloid differentiation induction; 2,300 compounds, 2% hits; AID 651706; ER-HoxA9 myeloid progenitors, GFP/Mac1 double-positive flow; shares compounds with Myeloid diff 2; calls only;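 active = share of green or green-and-red cells above 9 and 9% in run 1 or 4 and 3% in run 2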
# GFP autofluor = flagged as fluorescent in myeloid differentiation counter-screen; shares compounds with Myeloid diff 2; ER-HoxA9 myeloid progenitors, no estrogen, GFP autofluorescence flow cytometry; vehicle wells 0%, positive control 100%; fluorescence response, % (concentration not given with the values); 2,300 compounds, 7.4% hits;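 active = over 5% cells positive for green fluorescent reporter, or over 2% positive for both it and APC stain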;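 note: range taken on the double positive population between DMSO and positive control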
# An asterisk follows results filed as active; i = inactive; u = inconclusive; x = no result given; + = active, no number. Shown are actives, neighbours in structure and some others; about 2.1% of the full set was active somewhere.
SMILES,TPT1 inh,Rpn11 inh,HNF4A DNA FP,Myeloid diff 2,Myeloid diff CP1,GFP autofluor
CC1CCCC(C)N1/N=C/c1c[nH]c2ccc(Br)cc12 (centres undefined),0.6,6.6,2.4,i,i,1.7
CCOC(=O)c1c(C)n(COCCO)c2ccc(O)cc12,-0.6,-5.3,-1.3,i,i,0.0
CCC(=NC(C)c1ccccc1)c1c(O)[nH]c(=O)[nH]c1=O (centres undefined),0.8,-16.4,2.1,+,i,0.8
Cc1ccccc1-c1ccc2c(c1)C1c3c(-c4ccccc4)nnn3-c3ccccc3C(=O)N1CC2 (centres undefined),x,-0.6,1.0,i,x,x
CCCCCc1nc2ccccc2c(=O)n1-c1ccccc1[N+](=O)[O-],-0.9,1.0,1.3,i,x,x
N#CC1c2ccccc2-n2nncc2CN1C(=O)c1ccccc1F (centres undefined),x,6.2,-2.8,i,x,x
CC1=Nc2ccccc2/C1=C/c1c(O)n(C)c(=O)[nH]c1=O,6.9,20.6,12.8,i,x,x
Cc1ccc(N=C(/N=C(\N)N[N+](=O)[O-])Nc2ccc(C)cc2)cc1,1.0,-2.4,2.7,i,i,0.6
CC(C)CCNC(=O)c1cc(C(=O)c2cc(F)ccc2O)cn(CCC(C)C)c1=O,1.9,-4.0,2.1,i,x,x
CC(C)(C)n1nnnc1C(c1ccnc2ccccc12)N1CCC2(CC1)C(=O)NCN2c1ccccc1 (centres undefined),x,2.7,-1.8,i,x,x
CCc1cc2c(cc1-c1csc(C/C(N)=N/O)n1)C(C)(C)CCC2(C)C,x,-3.7,-0.4,+,i,2.5
COc1ccc(-n2nnnc2C(c2cccc(OC)c2OC)N2CCC(n3c(=O)[nH]c4ccccc43)CC2)cc1 (centres undefined),x,1.4,2.3,i,x,x
O=P(CN1CCN(c2ccccc2)CC1)(N1CCCCC1)N1CCCCC1,-0.3,-1.9,0.0,+,i,0.0
O=C1NC(=O)C(=Cc2ccc(-c3ccccc3[N+](=O)[O-])o2)C(=O)N1,3.0,3.2,-1.6,i,x,x
CC(C)(C)NC(=S)N1Cc2ccccc2-n2nncc2C1,x,0.9,-4.7,i,x,x
Cc1cccc(C2=NCC(=O)N(CC(=O)NCc3ccco3)c3sc4c(c32)CCCC4)c1,1.5,3.1,3.0,i,x,x
COc1ccc(C2C(C(=O)N3CCC4(CC3)OCCO4)c3cc(OC)c(OC)cc3C(=O)N2C)cc1 (centres undefined),-1.1,-14.0,3.0,i,i,0.0
C[C@]12CCC3C(CC[C@H]4C[C@@H](O)CC[C@]34C)C1C/C(=N/O)[C@@H]2O (some centres undefined),x,-0.8,-1.4,i,x,x
CCOC(=O)[C@]12Cc3ccc4ccccc4c3[C@H]1N(Cc1ccccc1)C(=O)c1ccccc12,x,x,2.3,i,x,x
Cc1cc(NC(=O)COC(=O)c2c(C)nn(Cc3ccccc3)c2Cl)no1,-3.1,5.0,-0.8,i,+,0.3
C[C@]12CCC(=O)C=C1CCC1C2CC[C@@]2(C)C1CC[C@@]2(O)CC#N (some centres undefined),-0.9,-5.7,2.7,+,i,0.2
O=c1c(C=NCc2cccs2)c(O)n(C2CCCCC2)c(=O)n1C1CCCCC1,2.0,-14.5,-5.7,i,x,x
C[C@H](CO)N1C[C@H](C)[C@@H](CN(C)C(=O)Oc2ccc3ccccc3c2)OCc2cn(nn2)CCCC1=O,x,-10.0,0.2,i,x,x
CCN(CC)C(=O)c1ccc(NC(=O)c2cccc(S(=O)(=O)N3CCN(Cc4ccccc4)CC3)c2)cc1,1.1,0.7,-0.9,i,i,1.3
Cc1nn(Cc2ccccc2)c(Cl)c1C(=O)OCC(=O)Nc1cccc2ccccc12,-0.6,1.5,-1.6,i,x,x
COc1ccc(C2=NCC(=O)N(CC(=O)NCc3ccco3)c3sc4c(c32)CCCC4)cc1,0.8,1.6,-1.9,i,i,1.0
CN(CCOc1ccc(C=C2C(=O)NC(=O)NC2=O)cc1)c1ccccn1,-0.5,5.6,-1.4,i,i,0.0
